Assay results taken from PubChem BioAssay AID1159580 (chemical genetic matrix, 2015).
Screen size: about 5,500 compounds; about 2,000 (36%) were called active. About 18% were inconclusive and are not listed. Rule as the data show it: active = normalized growth mostly below about 0.91 (no sharp cut-off); inconclusive = no clear call, values can overlap the other calls; inactive = mostly above about 0.92. Some of the results follow.

Test: chemical genetic growth profiling, strain panel (AID 1159580);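 also: tested at 20 µM; growth read once vehicle control cultures reached saturation at 30 °C; 1 = growth at the plate median or of vehicle wells; lower values mean less growth of the strain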
Settings: S. cerevisiae deletion strains, growth OD

Measured: normalized growth

COC(=O)[C@]1(C)CCC[C@]2(C)c3ccc(C(C)C)cc3C(=O)CC12 (stereo partly drawn)
active: locus YBR171W, strain sec66, active compounds read low 0.869 | locus YDR392W, strain spt3, active compounds read low 0.732
inactive: locus YAL013W, strain DEP1, active compounds read low 0.981 | locus YAL021C, strain ccr4, active compounds read low 0.992 | locus YAL026C, strain drs2, active compounds read low 0.952 | locus YAL030W, strain snc1, active compounds read low 0.974 | locus YBL061C, strain skt5, active compounds read low 0.972 | locus YBR009C, strain hhf1, active compounds read low 0.961 | locus YBR021W, strain FUR4, active compounds read low 1.1 | locus YBR023C, strain chs3, active compounds read low 0.973 | locus YBR229C, strain ROT2, active compounds read low 0.986 | locus YBR231C, strain swc5, active compounds read low 0.968 | locus YBR279W, strain paf1, active compounds read low 0.971 | locus YCL011C, strain gbp2, active compounds read low 0.961 | locus YCL016C, strain dcc1, active compounds read low 0.979 | locus YCL029C, strain bik1, active compounds read low 1.01 | locus YCL061C, strain MRC1, active compounds read low 0.968 | locus YCL069W, strain vba3, active compounds read low 0.956 | locus YCR088W, strain abp1, active compounds read low 0.96 | locus YDL005C, strain med2, active compounds read low 0.945 | locus YDL035C, strain GPR1, active compounds read low 0.999 | locus YDL040C, strain nat1, active compounds read low 0.96 | locus YDL074C, strain BRE1, active compounds read low 0.863 | locus YDL101C, strain DUN1, active compounds read low 0.969 | locus YDL134C, strain PPH21, active compounds read low 0.974 | locus YDL185W, strain tfp1, active compounds read low 1 | locus YDL192W, strain arf1, active compounds read low 1.01 | locus YDR001C, strain nth1, active compounds read low 0.957 | locus YDR069C, strain doa4, active compounds read low 0.974 | locus YDR101C, strain arx1, active compounds read low 1.01 | locus YDR137W, strain rgp1, active compounds read low 0.866 | locus YDR150W, strain NUM1, active compounds read low 0.975 | locus YDR159W, strain sac3, active compounds read low 0.95 | locus YDR162C, strain NBP2, active compounds read low 0.866 | locus YDR195W, strain ref2 0.97 | locus YDR297W, strain sur2, active compounds read low 0.967 | locus YDR318W, strain mcm21, active compounds read low 1.02 | locus YDR334W, strain swr1, active compounds read low 0.948 | locus YDR335W, strain msn5, active compounds read low 0.978 | locus YDR388W, active compounds read low 1 | locus YDR502C, strain sam2, active compounds read low 0.985 | locus YEL003W, strain gim4, active compounds read low 0.977 | locus YEL037C, strain rad23, active compounds read low 0.95 | locus YEL061C, strain CIN8 (second series), active compounds read low 0.948 | locus YEL061C, strain CIN8, active compounds read low 0.997 | locus YER015W, strain faa2, active compounds read low 0.974 | locus YER016W, strain bim1, active compounds read low 0.958 | locus YER110C, active compounds read low 1.02 | locus YER111C, strain swi4, active compounds read low 0.956 | locus YER155C, strain BEM2 (second series), active compounds read low 0.956 | locus YER155C, strain BEM2, active compounds read low 0.995 | locus YER167W, strain BCK2, active compounds read low 0.997 | locus YFR010W, strain ubp6, active compounds read low 0.977 | locus YGL078C, strain dbp3, active compounds read low 0.988 | locus YGL086W, strain mad1, active compounds read low 1.01 | locus YGL167C, strain pmr1, active compounds read low 0.928 | locus YGL173C, strain kem1, active compounds read low 0.97 | locus YGL227W, strain vid30, active compounds read low 0.972 | locus YGL240W, strain doc1, active compounds read low 0.973 | locus YGL248W, strain PDE1, active compounds read low 0.971 | locus YGL253W, strain hxk2, active compounds read low 0.978 | locus YGR078C, strain PAC10, active compounds read low 0.957 | locus YGR135W, strain pre9, active compounds read low 0.954 | locus YGR229C, strain SMI1, active compounds read low 0.861 | locus YGR252W, strain gcn5, active compounds read low 1.1 | locus YHR013C, strain ard1, active compounds read low 0.959 | locus YHR027C, strain rpn1, active compounds read low 0.971 | locus YHR030C, strain SLT2, active compounds read low 1 | locus YHR079C, strain IRE1 (second series), active compounds read low 0.999 | locus YHR094C, strain hxt1, active compounds read low 0.995 | locus YHR129C, strain ARP1, active compounds read low 0.994 | locus YHR142W, strain chs7, active compounds read low 0.98 | locus YHR200W, strain rpn10, active compounds read low 0.993 | locus YIL066C, strain RNR3, active compounds read low 0.974 | locus YIL073C, strain SPO22, active compounds read low 1.01 | locus YIL125W, strain kgd1, active compounds read low 0.996 | locus YIR030C, strain dcg1, active compounds read low 0.993 | locus YJL092W, strain hpr5, active compounds read low 0.946 | locus YJL095W, strain BCK1 (second series), active compounds read low 0.972 | locus YJL095W, strain BCK1, active compounds read low 0.889 | locus YJL115W, strain asf1, active compounds read low 0.962 | locus YJL129C, strain trk1, active compounds read low 0.899 | locus YJL134W, strain LCB3, active compounds read low 0.989 | locus YJL154C, strain vps35, active compounds read low 0.967 | locus YJL164C, strain tpk1, active compounds read low 0.957 | locus YJL166W, strain qcr8, active compounds read low 0.968 | locus YJL168C, strain set2, active compounds read low 0.998 | locus YJL187C, strain SWE1 (second series), active compounds read low 0.98
